EP2 modulator = EP2 receptor (human) modulation; 260,000 tested, 0.83% active; P43116; induction, % at 25 µM; AID 940; EP2-expressing cells, cAMP HTRF FRET, PGE2 co-stimulation;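 active = compounds whose cAMP rise, as percent of the full-agonist control response, exceeds 60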;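 note: rat C6 glioma line stably carrying human EP2 under a CMV promoter; the protocol text gives 20 µM as final concentration; 100% = response of wells given 1 µM PGE2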
Target sequence (P43116 whole entry, looked up): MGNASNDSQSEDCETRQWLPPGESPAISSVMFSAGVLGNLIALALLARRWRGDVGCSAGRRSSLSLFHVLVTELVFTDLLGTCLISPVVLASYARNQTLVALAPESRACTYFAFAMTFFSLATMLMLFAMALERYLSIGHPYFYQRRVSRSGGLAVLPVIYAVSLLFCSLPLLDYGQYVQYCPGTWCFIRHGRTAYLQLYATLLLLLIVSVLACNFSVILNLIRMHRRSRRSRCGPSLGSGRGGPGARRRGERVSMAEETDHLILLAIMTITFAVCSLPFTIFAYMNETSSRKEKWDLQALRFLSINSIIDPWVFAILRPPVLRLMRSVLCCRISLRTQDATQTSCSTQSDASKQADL
S1P4 agonist = human S1P4 receptor agonism; O95977; S1P4-expressing cell line, agonist reporter assay; activation, % at 4.98 µM; 220,000 tested, 0.35% active; AID 1509; in the data active = activation above about 11%;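 note: 0% = DMSO vehicle and 100% = reference agonist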
S1P3 antag = antagonists of human S1P3 receptor. Q99500. 170,000 tested, 0.27% active. inhibition, % at 4.98 µM. CHO S1P3 NFAT-BLA reporter, FRET fluorescence, antagonist mode;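 active = inhibition above the plate cutoff, the mean inhibition of test wells on that plate plus 3 SD, cut at about 28% in these data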;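 note: cells challenged with S1P at its EC80 of 0.8 µM; blue over green emission ratio from cleaved BLA substrate after 4 h stimulation; 0% = S1P-stimulated wells and 100% = unstimulated DMSO-only wells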
EP2 antag = blocks the human prostaglandin E2 receptor EP2. P43116. C6 glioma cells expressing human EP2, cAMP TR-FRET; cells stimulated with saturating PGE2. inhibition, % at 25 µM. 260,000 tested, 0.52% active. AID 1422;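 active = percent inhibition above 40 after rounding to a whole number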;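 note: rat C6 glioma host cells with rolipram phosphodiesterase inhibitor present; the protocol text gives 20 µM as final concentration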
S1P4 antagonist = human S1P4 receptor antagonism. O95977. S1P4-expressing cells, antagonist mode, reporter read-out. inhibition, % at 4.98 µM. 220,000 tested, 0.26% active. AID 1510; in the data active = inhibition above about 29%;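 note: 0% = wells stimulated with agonist and 100% = vehicle wells without agonist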
S1P4 ag conf = confirmation of human S1P4 receptor agonists | shares compounds with S1P4 agonist | S1P4 agonist cell-based reporter assay | activation, % at 4.98 µM | 740 tested, 7% active; in the data active = activation above about 12%;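 note: 0% = vehicle and 100% = full reference agonist response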
S1P1 ag = counter-screen for S1P4 agonists: agonists of human S1P1 | shares compounds with S1P4 agonist | S1P1 agonist cell-based assay, activation | activation, % at 4.98 µM | 740 tested, 4% active | AID 1563; in the data active = activation above about 21%;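 note: 0% = vehicle wells and 100% = reference agonist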
Starred values were filed as active, the others as inactive; / = not tested or not shown. The list is not random: actives were taken first. Their share in the collection is about 2%.

SMILES	EP2 modulator	S1P4 agonist	S1P3 antag	EP2 antag	S1P4 antagonist	S1P4 ag conf	S1P1 ag
Cc1ccc(-c2cc(C(F)(F)F)c(C#N)c(=O)[nH]2)cc1	1	-1	-12	14	-1	/	/
COc1ccc(N(CC(=O)N/N=C/c2ccc(OC3CSC3)cc2)S(=O)(=O)c2ccccc2)cc1	36	3	-11	8	-11	/	/
Cc1ccccc1NS(=O)(=O)c1cc(OCC(N)=O)c(C)cc1Cl	4	15*	13	5	1	-2	-4
O=C(NCc1ccco1)c1cc2ccc(O)cc2oc1=O	21	112*	-36	4	-127	51*	84*
Nc1nc(NCC2CCCO2)nc(Nc2ccc(F)cc2)c1[N+](=O)[O-] (centres undefined)	15	25*	6	6	-10	-3	-1
CCNC(=S)NNC(=O)c1cc(-c2cccc(C)c2)nc2ccccc12	-8	0	/	8	-17	/	/
Cn1cccc1C(=O)C(=O)Nc1cccc(Cl)c1Cl	17	20*	/	13	1	-1	1
CC1(C)CC(=O)C(C(C#Cc2ccccc2)C2=C(O)CC(C)(C)CC2=O)=C(O)C1	-31	-1	/	39	-13	/	/
CC(OC(=O)c1ccc2c(=O)n3c(nc2c1)CCCCC3)C(=O)Nc1ncc(Cl)cc1Cl (centres undefined)	9	11*	3	4	-31	-3	3
COc1ccc(NC(=S)N2CCN(c3ccccn3)CC2)cc1OC	-8	28*	4	8	-23	-2	-7
COc1cc2c(cc1OC)/C(=C/c1ccc(Br)cc1)C(=O)OC2	-74	149*	-16	22	-4	-2	-4
COC(=O)CCCCCN1C(=O)/C(=C/c2ccc(OC)cc2)SC1=S	-16	/	/	13	/	/	/
Nc1nc(Nc2ccc(Cl)cc2Cl)nc(C(F)(F)F)n1	-11	30*	-9	11	-9	27*	-2
CCC(C)NC(=O)c1cnn2c(C)cc(C)nc12 (centres undefined)	-8	/	/	8	/	/	/
O=C(C1CCC1)N1CCC[C@H]1Cn1nc(-c2cccs2)ccc1=O	-49	/	/	/	/	/	/
CCCCCCCCNc1nc(Cl)nc(NCCN2CCOCC2)n1	5	17*	-7	10	-16	-2	2
COc1ccc(Cl)cc1NC(=O)CN1CCN(c2ccccc2C)CC1	17	/	/	12	/	/	/
CCN(CC)c1ccc2c(C)c(Cl)c(=O)oc2c1	10	16*	6	3	-4	8	9
Cn1c(SCC(=O)O)nnc1-c1ccc2ncccc2c1	8	117*	4	4	-7	0	-6
Cn1c(=NC(=O)c2ccccc2[N+](=O)[O-])sc2cccc(F)c21	14	11*	12	9	3	-3	1
COc1ccc(C)cc1NC(=O)c1cnc2n(c1=O)CCS2	-26	17*	2	5	-18	-2	-1
CCc1nn(CC(=O)NCCCn2ccc(C)n2)c(=O)c2cc3ccsc3n12	-31	/	/	/	/	/	/
Cc1cc(C)n(-c2ccc(C(=O)Nc3sccc3C(N)=O)cc2)n1	-4	12*	18	16	-25	21*	-7
Cc1cc(C(=O)NCCS(C)=O)c(-n2cccc2)s1 (centres undefined)	-28	/	/	7	/	/	/
Cc1ccc(N=c2oc3cc(O)ccc3cc2C(N)=O)cc1	30	35*	29	11	-55	4	2
SMILES	EP2 modulator	S1P4 agonist	S1P3 antag	EP2 antag	S1P4 antagonist	S1P4 ag conf	S1P1 ag
Cc1cc(N(CCO)CCO)ccc1N=Nc1cc(F)ccc1F	-39	11*	-17	7	4	-2	-5
CCOc1ccc(C(=O)Nc2sc3c(c2C(=O)NCCOC)CCCC3)cc1	14	/	/	14	/	/	/
CC1CCN(Cn2nc3c4ccccc4ncn3c2=O)CC1	-10	/	/	/	/	/	/
O=C(N/N=C1\CCCc2ccccc21)c1ccc([N+](=O)[O-])cc1	-30	12*	/	4	-13	-3	0
CCOc1ccc(S(=O)(=O)NCc2ccccc2)cc1C(N)=O	-19	11*	-15	4	0	-2	0
CC(C)=CCc1c2c(c3occ(-c4ccc(O)cc4)c(=O)c3c1O)C=CC(C)(C)O2	37	0	-2	12	-10	/	/
COc1ccccc1/C=C(/CC(=O)NCc1ccc(F)cc1)c1nc2ccccc2s1	20	63*	1	3	12	-1	-5
CCc1ccc2c(c1)/C(=N/OC)C(=O)N2	14	60*	-8	2	-5	-2	16
CCCCC[C@H](O)/C=C/[C@@H]1[C@@H](C/C=C\CCCC(=O)OC)[C@@H](O)C[C@H]1O	52	0	-11	10	-28	/	/
CCCN(C(=O)C(C)C)c1nnc(-c2cc(OC)c(OC)c(OC)c2)s1	-34	/	/	12	/	/	/
COc1cc(CC(=O)Nc2cccc(SC)c2)cc(OC)c1OC	-17	45*	0	3	-11	-1	-3
CC(C)OCCCn1c(=NC(=O)c2cccs2)c(C#N)cc2c(=O)n3ccccc3nc21	15	19*	-21	8	7	4	8
Cc1ccc(C)c2[nH]c(=O)c(CN(Cc3ccco3)S(=O)(=O)c3ccccc3Cl)cc12	42	/	/	11	/	/	/
Cc1ccc(NC(=S)N(Cc2cccs2)Cc2cc3cc(C)ccc3[nH]c2=O)c(C)c1	-17	/	/	10	/	/	/
C=CCOc1ccccc1/C=C1\SC(N2CCN(CCC#N)CC2)=NC1=O	-95	/	/	12	/	/	/
CC1CCN(c2nc3c(c(=O)[nH]2)CCN(Cc2cnn(C)c2)C3)CC1	-31	/	/	/	/	/	/
COc1cc(C2NC(=S)NC(C)=C2C(=O)Nc2cc(C)cc(C)c2)ccc1O (centres undefined)	-11	33*	-6	6	-11	-1	-1
COc1ccccc1/C=C(/CC(=O)NCc1ccccc1)c1nc2ccccc2s1	40	0	-9	6	7	/	/
CCc1ccccc1N(C(C)=O)c1nc(CCl)cs1	42	2	9	8	-15	/	/
O=C(NCc1ccco1)C(=S)N1CCCC1	-2	0	-16	4	5	/	/
O=C(Nc1nc2cc3c(cc2s1)OCCO3)C1=COCCO1	-18	1	4	15	-2	/	/
CCNc1nc2c(c(=O)n(C)c(=O)n2C)n1Cc1cccc2ccccc12	-48	/	/	10	/	/	/
CCOC(=O)CC1C(=O)NCCN1S(=O)(=O)c1ccc(Br)cc1 (centres undefined)	5	11*	-18	2	-2	0	4

High-throughput results deposited in PubChem BioAssay by several laboratories.
